What all share (test): DAPPL (digital affinity profiling via proximity ligation, sequencing); 10 mM Tris-HCl pH 7.5, 50 mM NaCl, 1 mM DTT, 4% glycerol, room temperature, 30 min; GST-TFs on glutathione beads, 16-mer random dsDNA library, 0.1% formaldehyde crosslink after washing; high values mean tight binding
Holding throughout (conditions): protein: recombinant; tags: N-terminal GST; dsDNA, one strand shown

In test [1] the target is T1, FLI1 (Homo sapiens, UniProt Q01543 1-452).
T1 sequence: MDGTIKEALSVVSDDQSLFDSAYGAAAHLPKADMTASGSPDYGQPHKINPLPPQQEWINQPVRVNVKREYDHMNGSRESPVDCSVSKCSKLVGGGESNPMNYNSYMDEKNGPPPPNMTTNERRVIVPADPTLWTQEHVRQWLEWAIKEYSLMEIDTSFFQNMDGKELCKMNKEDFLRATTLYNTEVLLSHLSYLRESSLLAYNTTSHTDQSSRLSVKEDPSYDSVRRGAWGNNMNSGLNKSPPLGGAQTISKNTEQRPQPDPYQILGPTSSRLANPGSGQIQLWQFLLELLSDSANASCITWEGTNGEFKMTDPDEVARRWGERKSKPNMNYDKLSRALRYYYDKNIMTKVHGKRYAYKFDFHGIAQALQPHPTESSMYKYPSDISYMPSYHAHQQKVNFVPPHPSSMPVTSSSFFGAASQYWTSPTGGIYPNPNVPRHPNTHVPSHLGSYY
The procedure, abridged: (§1)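 Human transcription factors were made in yeast as GST fusions, captured on glutathione beads and barcoded with DNA. With a tag-only sample included, the pool was incubated with 200 nmole of a random double-stranded 16-mer DNA library in Tris/NaCl/DTT/glycerol buffer at room temperature for 30 min, then crosslinked with 0.1% formaldehyde after washing, ligated by proximity, amplified and sequenced. For binding signal, each hexamer's read frequency for a factor is divided by its frequency for the tag-only sample.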

The target of test [2] is T2, ELK1 (Homo sapiens, UniProt P19419 1-428).
T2 sequence: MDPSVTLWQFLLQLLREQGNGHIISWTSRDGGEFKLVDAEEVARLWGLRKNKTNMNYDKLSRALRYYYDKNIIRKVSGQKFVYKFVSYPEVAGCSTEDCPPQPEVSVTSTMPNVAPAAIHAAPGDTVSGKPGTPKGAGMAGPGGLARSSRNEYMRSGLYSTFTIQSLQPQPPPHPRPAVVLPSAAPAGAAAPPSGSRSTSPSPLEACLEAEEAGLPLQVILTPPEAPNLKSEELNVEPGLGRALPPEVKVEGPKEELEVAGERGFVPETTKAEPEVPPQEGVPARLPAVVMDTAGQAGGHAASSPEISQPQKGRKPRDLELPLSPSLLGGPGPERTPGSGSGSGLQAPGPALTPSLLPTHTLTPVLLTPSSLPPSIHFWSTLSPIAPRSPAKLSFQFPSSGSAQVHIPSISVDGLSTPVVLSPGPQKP
The gist of the method: as §1

For test [3], the target named is T3, GABPA (Homo sapiens, UniProt Q06546 1-454).
T3 sequence: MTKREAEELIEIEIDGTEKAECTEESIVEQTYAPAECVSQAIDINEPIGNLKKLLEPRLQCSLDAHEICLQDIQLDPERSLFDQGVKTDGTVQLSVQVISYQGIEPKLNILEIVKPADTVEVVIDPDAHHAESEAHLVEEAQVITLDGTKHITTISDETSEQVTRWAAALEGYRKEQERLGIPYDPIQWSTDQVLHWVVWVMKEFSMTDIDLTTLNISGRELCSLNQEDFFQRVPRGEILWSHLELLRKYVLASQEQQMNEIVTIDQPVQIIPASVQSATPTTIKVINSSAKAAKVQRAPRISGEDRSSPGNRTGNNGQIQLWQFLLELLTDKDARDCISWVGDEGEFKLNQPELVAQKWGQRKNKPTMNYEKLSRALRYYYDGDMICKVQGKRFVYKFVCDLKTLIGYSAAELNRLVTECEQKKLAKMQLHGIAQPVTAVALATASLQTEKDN
The procedure, abridged:
as §1

The target of test [4] is ELF1 (Homo sapiens, UniProt P32519 1-619). The gist of the method:
as §1

Test [5] concerns the target SPIB (Homo sapiens, UniProt Q01892 1-262). The gist of the method:
as §1

Test [6] deals with T4, ELK3 (Homo sapiens, UniProt P41970 1-407).
T4 sequence: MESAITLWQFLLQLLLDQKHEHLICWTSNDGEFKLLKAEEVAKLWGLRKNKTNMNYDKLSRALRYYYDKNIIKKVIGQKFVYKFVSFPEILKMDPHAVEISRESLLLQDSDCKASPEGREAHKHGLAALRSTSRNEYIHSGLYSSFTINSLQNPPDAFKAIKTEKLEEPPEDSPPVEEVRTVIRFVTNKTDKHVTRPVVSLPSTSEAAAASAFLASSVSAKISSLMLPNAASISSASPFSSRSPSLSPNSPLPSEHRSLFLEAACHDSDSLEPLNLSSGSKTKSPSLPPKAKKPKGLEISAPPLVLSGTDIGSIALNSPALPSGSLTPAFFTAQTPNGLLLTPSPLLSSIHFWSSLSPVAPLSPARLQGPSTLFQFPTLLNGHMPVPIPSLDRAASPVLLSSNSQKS
The procedure, abridged: as §1

The target in test [7] is T5, ELK4 (Homo sapiens, UniProt P28324-2 1-405).
T5 sequence: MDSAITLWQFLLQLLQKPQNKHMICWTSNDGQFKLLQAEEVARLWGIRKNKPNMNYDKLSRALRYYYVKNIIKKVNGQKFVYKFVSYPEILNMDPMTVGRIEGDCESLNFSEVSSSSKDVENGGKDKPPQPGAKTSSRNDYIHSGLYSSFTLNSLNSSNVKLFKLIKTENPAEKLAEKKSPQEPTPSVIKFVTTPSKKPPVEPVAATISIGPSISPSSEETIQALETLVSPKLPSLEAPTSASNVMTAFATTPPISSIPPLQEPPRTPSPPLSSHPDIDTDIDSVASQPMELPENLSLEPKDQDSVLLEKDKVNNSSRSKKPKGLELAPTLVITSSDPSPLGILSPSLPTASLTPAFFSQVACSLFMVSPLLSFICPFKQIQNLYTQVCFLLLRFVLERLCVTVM
The procedure, abridged:
as §1

Test [8] has as its target T6, ETV2 (Homo sapiens, UniProt O00321 1-342).
T6 sequence: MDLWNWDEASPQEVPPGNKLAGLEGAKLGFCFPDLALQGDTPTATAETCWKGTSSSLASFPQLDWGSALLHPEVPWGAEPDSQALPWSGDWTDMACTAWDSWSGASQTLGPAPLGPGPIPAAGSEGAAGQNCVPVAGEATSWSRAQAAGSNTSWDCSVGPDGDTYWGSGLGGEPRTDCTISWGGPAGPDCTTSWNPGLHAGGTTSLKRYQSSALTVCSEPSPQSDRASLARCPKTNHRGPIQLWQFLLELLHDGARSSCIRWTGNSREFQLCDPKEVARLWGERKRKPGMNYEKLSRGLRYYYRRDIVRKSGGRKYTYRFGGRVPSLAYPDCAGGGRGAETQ
The procedure, abridged:
as §1

The target of test [9] is T7, ELF3 (Homo sapiens, UniProt P78545 1-371).
T7 sequence: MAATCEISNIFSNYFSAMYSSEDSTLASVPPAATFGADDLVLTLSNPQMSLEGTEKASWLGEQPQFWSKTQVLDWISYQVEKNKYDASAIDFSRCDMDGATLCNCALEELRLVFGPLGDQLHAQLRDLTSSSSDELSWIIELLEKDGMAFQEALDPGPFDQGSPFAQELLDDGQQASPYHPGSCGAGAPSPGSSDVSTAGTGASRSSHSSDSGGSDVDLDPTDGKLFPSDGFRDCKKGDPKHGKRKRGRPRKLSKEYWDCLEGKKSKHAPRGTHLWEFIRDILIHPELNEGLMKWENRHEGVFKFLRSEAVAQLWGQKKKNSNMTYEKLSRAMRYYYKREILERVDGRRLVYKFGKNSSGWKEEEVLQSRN
The gist of the method: as §1

Test [10] addresses ETV1 (Homo sapiens, UniProt P50549 1-477). The procedure, abridged: as §1
Test [11] deals with T8, ETV3L (Homo sapiens, UniProt Q6ZN32 1-361).
T8 sequence: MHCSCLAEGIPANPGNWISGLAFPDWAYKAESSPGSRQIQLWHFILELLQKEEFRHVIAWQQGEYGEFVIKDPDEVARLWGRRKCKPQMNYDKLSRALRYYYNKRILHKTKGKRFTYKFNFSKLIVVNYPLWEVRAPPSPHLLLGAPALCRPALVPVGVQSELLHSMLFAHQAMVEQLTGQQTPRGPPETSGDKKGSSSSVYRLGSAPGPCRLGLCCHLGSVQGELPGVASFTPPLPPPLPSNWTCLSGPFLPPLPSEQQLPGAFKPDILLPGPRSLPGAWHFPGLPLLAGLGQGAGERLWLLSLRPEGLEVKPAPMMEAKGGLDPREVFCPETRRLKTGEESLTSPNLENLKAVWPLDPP
The gist of the method: as §1

Test [12] has as its target T9, ETV7 (Homo sapiens, UniProt Q9Y603 1-341).
T9 sequence: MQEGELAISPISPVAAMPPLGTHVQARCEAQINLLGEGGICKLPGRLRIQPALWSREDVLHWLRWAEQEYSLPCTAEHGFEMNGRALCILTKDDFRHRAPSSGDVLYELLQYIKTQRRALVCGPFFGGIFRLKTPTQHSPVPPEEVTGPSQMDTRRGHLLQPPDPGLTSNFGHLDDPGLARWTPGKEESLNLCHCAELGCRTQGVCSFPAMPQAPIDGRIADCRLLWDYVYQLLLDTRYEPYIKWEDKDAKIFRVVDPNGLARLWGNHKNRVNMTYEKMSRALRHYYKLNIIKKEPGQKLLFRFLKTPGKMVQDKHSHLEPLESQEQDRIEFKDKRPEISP
The procedure, abridged:
as §1

For test [13], the target named is T10, ETV3 (Homo sapiens, UniProt P41162-2 1-143).
T10 sequence: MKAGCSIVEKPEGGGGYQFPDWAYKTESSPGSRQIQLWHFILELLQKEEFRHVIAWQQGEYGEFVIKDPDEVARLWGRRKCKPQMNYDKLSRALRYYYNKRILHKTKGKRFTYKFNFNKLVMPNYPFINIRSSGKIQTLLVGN
The procedure, abridged:
as §1

Test [14] has as its target T11, ERG (Homo sapiens, UniProt P11308 1-479).
T11 sequence: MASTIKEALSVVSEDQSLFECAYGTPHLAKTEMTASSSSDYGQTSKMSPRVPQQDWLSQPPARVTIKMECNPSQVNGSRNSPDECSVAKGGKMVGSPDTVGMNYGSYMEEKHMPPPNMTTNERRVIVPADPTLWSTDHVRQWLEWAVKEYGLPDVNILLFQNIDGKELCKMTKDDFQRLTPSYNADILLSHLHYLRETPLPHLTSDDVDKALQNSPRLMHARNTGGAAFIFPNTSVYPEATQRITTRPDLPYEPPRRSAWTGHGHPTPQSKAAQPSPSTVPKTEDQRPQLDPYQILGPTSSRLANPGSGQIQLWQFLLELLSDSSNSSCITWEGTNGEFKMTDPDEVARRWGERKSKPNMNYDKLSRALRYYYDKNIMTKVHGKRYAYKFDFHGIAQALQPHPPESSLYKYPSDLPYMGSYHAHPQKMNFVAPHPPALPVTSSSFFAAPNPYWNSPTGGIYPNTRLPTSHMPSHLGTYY
The procedure, abridged:
as §1

The target in test [15] is T12, ERF (Homo sapiens, UniProt P50548 1-548).
T12 sequence: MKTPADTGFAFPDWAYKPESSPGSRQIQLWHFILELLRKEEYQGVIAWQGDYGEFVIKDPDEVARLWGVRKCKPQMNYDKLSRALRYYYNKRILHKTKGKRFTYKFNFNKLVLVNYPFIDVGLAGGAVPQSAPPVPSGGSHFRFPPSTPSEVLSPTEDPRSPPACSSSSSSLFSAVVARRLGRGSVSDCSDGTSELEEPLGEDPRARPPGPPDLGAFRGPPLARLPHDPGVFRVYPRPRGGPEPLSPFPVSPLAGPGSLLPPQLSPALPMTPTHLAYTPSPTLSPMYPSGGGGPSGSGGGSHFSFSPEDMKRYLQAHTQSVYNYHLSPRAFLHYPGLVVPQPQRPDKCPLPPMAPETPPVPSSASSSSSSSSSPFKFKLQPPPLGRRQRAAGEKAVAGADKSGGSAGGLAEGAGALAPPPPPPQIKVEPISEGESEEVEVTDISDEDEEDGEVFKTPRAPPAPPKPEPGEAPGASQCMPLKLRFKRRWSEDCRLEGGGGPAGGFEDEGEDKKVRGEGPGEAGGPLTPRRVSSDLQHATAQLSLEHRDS
The gist of the method: as §1

ELF1, sequence (P32519 whole entry): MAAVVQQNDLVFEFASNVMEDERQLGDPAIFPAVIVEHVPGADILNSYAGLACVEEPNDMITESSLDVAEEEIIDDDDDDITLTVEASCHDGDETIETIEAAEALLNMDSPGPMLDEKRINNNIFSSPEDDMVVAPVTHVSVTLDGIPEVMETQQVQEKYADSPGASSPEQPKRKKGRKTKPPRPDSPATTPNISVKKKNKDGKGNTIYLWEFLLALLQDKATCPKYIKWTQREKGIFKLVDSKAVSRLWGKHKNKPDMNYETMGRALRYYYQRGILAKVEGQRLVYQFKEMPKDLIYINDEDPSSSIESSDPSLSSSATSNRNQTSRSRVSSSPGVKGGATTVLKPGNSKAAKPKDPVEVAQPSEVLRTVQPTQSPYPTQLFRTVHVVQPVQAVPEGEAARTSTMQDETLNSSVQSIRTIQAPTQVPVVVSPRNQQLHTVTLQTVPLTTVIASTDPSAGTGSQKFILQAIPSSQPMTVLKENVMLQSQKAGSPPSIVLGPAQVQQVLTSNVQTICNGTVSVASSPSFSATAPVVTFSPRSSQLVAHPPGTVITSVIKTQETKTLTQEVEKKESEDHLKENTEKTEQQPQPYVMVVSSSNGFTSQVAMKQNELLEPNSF
ETV1, sequence (P50549 whole entry): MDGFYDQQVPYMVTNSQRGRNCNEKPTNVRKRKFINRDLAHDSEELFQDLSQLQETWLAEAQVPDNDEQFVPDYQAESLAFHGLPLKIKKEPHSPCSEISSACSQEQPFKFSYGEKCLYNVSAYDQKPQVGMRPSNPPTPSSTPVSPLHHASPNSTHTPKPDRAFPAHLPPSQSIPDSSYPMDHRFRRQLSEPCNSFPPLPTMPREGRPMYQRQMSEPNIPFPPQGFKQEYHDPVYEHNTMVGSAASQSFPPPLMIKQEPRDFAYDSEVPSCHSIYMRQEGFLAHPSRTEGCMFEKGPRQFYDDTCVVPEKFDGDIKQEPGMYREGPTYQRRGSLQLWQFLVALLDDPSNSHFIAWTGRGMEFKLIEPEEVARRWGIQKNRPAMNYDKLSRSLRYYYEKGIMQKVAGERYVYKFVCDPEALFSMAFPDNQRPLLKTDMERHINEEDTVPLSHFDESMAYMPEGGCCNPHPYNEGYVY
SPIB, sequence (Q01892 whole entry): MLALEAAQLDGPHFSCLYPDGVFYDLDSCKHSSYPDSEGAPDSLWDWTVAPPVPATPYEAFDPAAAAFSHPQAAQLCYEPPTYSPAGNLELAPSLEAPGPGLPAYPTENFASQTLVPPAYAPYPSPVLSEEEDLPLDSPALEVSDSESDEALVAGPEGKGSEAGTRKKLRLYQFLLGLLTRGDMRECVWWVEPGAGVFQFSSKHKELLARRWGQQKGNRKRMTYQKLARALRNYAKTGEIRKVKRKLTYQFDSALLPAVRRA

In the case of GGTTCT, the binding signal in [1] is 1.07 fold enrichment (6-mer frequency, TF over GST control); in [2] it was 1.02 fold enrichment (6-mer frequency, TF over GST control); in test [3], 1.02 fold enrichment (6-mer frequency, TF over GST control); in test [4], 1.03 fold enrichment (6-mer frequency, TF over GST control); in test [5], 1.05 fold enrichment (6-mer frequency, TF over GST control); in test [6] it was 1.11 fold enrichment (6-mer frequency, TF over GST control). Besides, the binding signal in test [7] was 1.03 fold enrichment (6-mer frequency, TF over GST control); in test [8], 1.19 fold enrichment (6-mer frequency, TF over GST control); in [9] it was 1.08 fold enrichment (6-mer frequency, TF over GST control); in test [10], 1.01 fold enrichment (6-mer frequency, TF over GST control); in test [11], 1.01 fold enrichment (6-mer frequency, TF over GST control); in test [12], 1.01 fold enrichment (6-mer frequency, TF over GST control). In addition, the binding signal in test [13] is 1 fold enrichment (6-mer frequency, TF over GST control).
Consider CTCGGG, for which the binding signal was 1.06 fold enrichment (6-mer frequency, TF over GST control) in test [1]; 1.03 fold enrichment (6-mer frequency, TF over GST control) in [14]; 1.09 fold enrichment (6-mer frequency, TF over GST control) in test [4]; 1.03 fold enrichment (6-mer frequency, TF over GST control) in [5]; 1.05 fold enrichment (6-mer frequency, TF over GST control) in test [6]; 1.03 fold enrichment (6-mer frequency, TF over GST control) in [10]. Moreover, the binding signal was 1.02 fold enrichment (6-mer frequency, TF over GST control) in [15]; 1.09 fold enrichment (6-mer frequency, TF over GST control) in test [11]; 1 fold enrichment (6-mer frequency, TF over GST control) in test [13].

For the origin of these results see PMC7862700, “An all-to-all approach to the identification of sequence-specific readers for epigenetic DNA modifications on cytosine”.
